For nine compounds, Potency and outcome results are on record in PubChem BioAssay (Tox21).

The structures appear in SMILES notation. Several values for one entry are separate records, joined by “and”; a condition that tells them apart may be missing. Equal values may be shown once. Records with an inconclusive call do not appear. A structure can be active in one record and inactive in another. Activity calls are given as the source filed them. Unless noted, the call rests on the fitted dose curve; in most records, active means well fitted curve in the direction sought with a large enough effect in the repeat runs; inconclusive means weak or mixed curves; inactive means no such curve, though single readings can be large; an effect the other way counts as inactive or inconclusive.

A short description of test [1]: qHTS assay to identify small molecule agonists of the vitamin D receptor (VDR) signaling pathway - cell viability counter screen (AID 743224). Further: series mostly up to about 63 µM; nearly all actives have a fitted effect of over 50% in size. In a few lines: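 VDR-bla cell line, quantitative HTS format; 16 h compound incubation (37C, 5% CO2); ATP-based CellTiter-Glo luminescence measured in the reporter assay wells.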
Test [2] can be described thus: qHTS assay to identify small molecule antagonists of the vitamin D receptor (VDR) signaling pathway - cell viability counter screen (AID 743225). Further: nearly all actives have a fitted effect of over 50% in size. In a few lines:
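Read-out: CellTiter-Glo luminescence measured 30 min after reagent addition at room temperature. Cells were VDR-bla HEK 293T exposed 16 h at 37C, 5% CO2, to compound with 3 nM final calcitriol agonist.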

Test [3] in a line: qHTS assay to identify small molecule agonists of the NFkB signaling pathway (AID 1159509; active means well fitted curve in the direction sought with a large enough effect in the signal ratio in the repeat runs, not every such curve was filed as active; the % refers to the signal ratio; further: series mostly up to about 61 µM). In a few lines: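 NFkB-bla ME-180 cells carry a beta-lactamase reporter under an NF-kB response element. They were plated overnight, then exposed to compounds for 5 h at 37 C. Read-out is LiveBLAzer FRET after 1.5 hr at room temperature (405 nm excitation; 460/530 nm emission).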
A short description of test [4]: qHTS assay to identify small molecule agonists of the NFkB signaling pathway - cell viability counter screen (AID 1159515; calls by dose curve; further: series mostly up to about 61 µM; nearly all actives have a fitted effect of over 55% in size). In a few lines: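 Viability in NFkB-bla ME-180 cells was measured by CellTiter-Glo luminescence, 30 min room temperature, in wells already treated 5 hr with compounds and read for reporter FRET.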
Test [5] can be described thus: qHTS assay to identify small molecule agonists of the endoplasmic reticulum stress response signaling pathway (AID 1159516; active means well fitted activation curve with a large enough effect in the signal ratio in the repeat runs, not every such curve was filed as active; the % refers to the signal ratio). In a few lines:
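ER stress element reporter (bla) in HeLa. 1,500 cells/well, overnight attachment; 5 hr compound; 2 hr RT substrate; dual-emission fluorescence.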
A general note: In qHTS, concentration-response curves come from the screen itself.

Test [6] can be described thus: qHTS assay to identify small molecule agonists of the endoplasmic reticulum stress response signaling pathway - cell viability counter screen (AID 1159517; calls by dose curve;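 further: HeLa cells carrying an ER stress response element beta-lactamase reporter; series mostly up to about 61 µM; nearly all actives have a fitted effect of over 50% in size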). In a few lines:
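HeLa cells carrying an ESRE-driven beta-lactamase reporter receive compound for 5 hr at 37 C. Cell viability is then gauged with CellTiter-Glo by luminescence, 30 min at room temperature.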

Test [7] is described as follows: qHTS assay to identify small molecule antagonists of the retinoid-related orphan receptor gamma (ROR-gamma) signaling pathway - cell viability counter screen (AID 1159520). Further: nearly all actives have a fitted effect of over 50% in size. In a few lines:
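Cytotoxicity was read from cellular ATP (CellTiter-Glo luminescence) after 16 hr at 37 C with 1 uM doxycycline induction. The inducer was added 2 hr after compound transfer to Tet-on ROR gamma CHO cells.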

Test [8] addresses Nuclear receptor ROR-gamma (Homo sapiens) (UniProt P51449). The test can be described thus: qHTS assay to identify small molecule antagonists of the retinoid-related orphan receptor gamma (ROR-gamma) signaling pathway (AID 1159521; further: nearly all actives have a fitted effect of over 50% in size; further: potency means the concentration at half of the fitted maximal effect). In a few lines: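 CHO Tet-on RORγ, RORE-luc reporter. Cpd 2 h pre-incubation, then dox hyclate 1 uM final, 16 h, 37 C/5% CO2. ONE-Glo luminescence; decrease = antagonist.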

Test [9] can be described thus: qHTS assay to identify small molecule agonists of the AP-1 signaling pathway - cell viability counter screen (AID 1159525; calls by dose curve; further: nearly all actives have a fitted effect of over 55% in size). In a few lines:
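Luminescent ATP readout (Cell Titer Glo, 30 min RT), normalised to DMSO and tetra n-octyl ammonium bromide controls. Cells were ME-180 AP-1-bla in 0.5% dialyzed FBS Opti-MEM, with a 5 h, 37 °C compound exposure.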

A short description of test [10]: qHTS assay to identify small molecule agonists of the AP-1 signaling pathway (AID 1159526; calls by dose curve; further: potency means the concentration at half of the fitted maximal effect).
Test [11] addresses Retinoic acid receptor RXR-alpha (Homo sapiens) (UniProt P19793). The test can be described thus: qHTS assay to identify small molecule agonists of the RXR signaling pathway (AID 1159527; calls by dose curve; further: nearly all actives have a fitted effect of over 35% in size). In a few lines:
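Read-out: beta-lactamase FRET ratio (405 nm excitation, 460 and 530 nm emission) after 2 hr substrate loading at room temperature. Cells were RXR-alpha-UAS-bla HEK 293T treated with compounds for 16 hr in 2% charcoal-stripped FBS medium.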

Test [12] can be described thus: qHTS assay to identify small molecule agonists of the RXR signaling pathway - cell viability counter screen (AID 1159529). Further: nearly all actives have a fitted effect of over 50% in size. Further: potency means the concentration at half of the fitted maximal effect. In a few lines:
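HEK 293T RXRa-bla cells, 2% CS-FBS; 5 h settle; cpd 16 h 37 C, 5% CO2; CellTiter-Glo 30 min RT, luminescence. Tetraoctyl ammonium bromide as positive control.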

The nature of test [13]: qHTS assay to identify small molecule antagonists of the retinoid acid receptor (RAR) signaling pathway - cell viability counter screen (AID 1159551). Further: nearly all actives have a fitted effect of over 35% in size. In a few lines:
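Following overnight attachment, C3RL4 reporter cells received DMSO-dissolved compounds and then retinol (1 uM final). Six hours later at 37 C, ATP content was measured by CellTiter-Glo luminescence.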

Test [14] is described as follows: qHTS assay to identify small molecule antagonists of the retinoic acid receptor (RAR) signaling pathway (AID 1159552; further: nearly all actives have a fitted effect of over 50% in size). In a few lines: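 Cells of the C3RL4 line were seeded, incubated overnight, then dosed with compounds in DMSO followed immediately by retinol (1 uM final). Six hours later luciferase detection reagent went in; signal was measured after 30 min at RT.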

Test [15] is described as follows: qHTS assay to identify small molecule agonists of the retinoic acid receptor (RAR) signaling pathway (AID 1159553). In a few lines:
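Cell line C3RL4, RARE luciferase reporter. Treatment: compounds in DMSO, 6 hr, 37 C, 5% CO2, after overnight plating. Detection: luminescence, 30 min RT after reagent.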

A short description of test [16]: qHTS assay to identify small molecule antagonists of the estrogen related receptor (ERR) signaling pathway - cell viability counter screen (AID 1224818). Further: series mostly up to about 46 µM. In a few lines: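 Here, ERR cells are plated at 2,000 cells per well, allowed 6 h to attach, and treated with compounds in DMSO for 17.5 h at 37 C. CellTiter-Fluor is then added and fluorescence read after 30 min.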

Test [17] can be described thus: qHTS assay to identify small molecule antagonists of the estrogen related receptor signaling pathway with the pleiotropic PPARgamma coactivator (PGC) cell viability counter screen (AID 1224822; further: series mostly up to about 46 µM). In a few lines: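 qHTS format, DMSO compound stocks pin-transferred onto PGC/ERR cells 6 h after plating; 17.5 h exposure at 37 C, then CellTiter-Fluor fluorescence.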

Chain of Retinoic acid receptor RXR-alpha (Homo sapiens) (P19793 whole entry, looked up): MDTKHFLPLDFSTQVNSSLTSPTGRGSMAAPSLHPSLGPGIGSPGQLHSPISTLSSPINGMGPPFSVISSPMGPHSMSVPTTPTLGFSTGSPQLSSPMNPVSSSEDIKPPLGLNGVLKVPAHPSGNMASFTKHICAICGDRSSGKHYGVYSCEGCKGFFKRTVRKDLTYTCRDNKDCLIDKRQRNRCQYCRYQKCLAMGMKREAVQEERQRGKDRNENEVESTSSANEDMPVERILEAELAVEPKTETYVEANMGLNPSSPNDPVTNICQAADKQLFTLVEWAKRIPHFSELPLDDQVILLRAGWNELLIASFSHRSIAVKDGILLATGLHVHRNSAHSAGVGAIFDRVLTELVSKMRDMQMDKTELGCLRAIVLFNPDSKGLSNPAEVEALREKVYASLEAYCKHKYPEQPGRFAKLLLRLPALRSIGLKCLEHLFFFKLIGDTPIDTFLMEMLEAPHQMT

With `COCC(=O)O`, the Potency entry in [1], in test [2], in [6], in test [7], in test [8] and in test [9] was “inactive” throughout. Moreover, the Potency result in [10], in [11], in test [12], in test [13], in test [14] and in [15] was “inactive” throughout. The compound was called inactive in test [3], in [4] and in test [5].

As to `CNC[C@H](O)[C@@H](O)[C@H](O)[C@H](O)CO`, the Potency result in test [1], in [6], in test [7], in test [8], in test [9] and in test [10] was “inactive” each time. Further, the Potency result in test [11], in [12], in test [13], in test [14] and in [15] was “inactive” each time. The outcome in [3], in test [4] and in [5] was inactive.

As to `CC(=O)Nc1ccc(C(=O)O)cc1`, the Potency entry in test [1], in [2], in [6], in [7], in [8] and in test [9] was “inactive” each time. In addition, the Potency entry in [10], in test [11], in test [12], in test [13], in [14] and in test [15] was “inactive” throughout. For the same compound, the call in [3], in test [4] and in test [5] was inactive.

For the compound `Oc1c(Cl)cc(Cl)c(Cl)c1Cl`, the Potency entry in test [1], in test [6], in test [7], in test [9], in [10] and in test [11] was “inactive” each time. The Potency result in [13], in [14] and in test [15] was “inactive” in each case. The compound was called inactive in test [3], in [4] and in test [5]. The Potency in test [8] is 53.3 µM (active) and 61.1 µM (active); in test [12] it was 15.2 µM (active) and 13.8 µM (active).

Regarding `CC(C)(C)C1CCC(O)CC1` (stereo not drawn), the Potency entry in [1], in test [2], in test [6], in [7], in test [8] and in [9] was “inactive” throughout. Further, the Potency entry in [10], in test [11], in test [12], in [13], in test [14] and in [15] was “inactive” each time. Further, the outcome in [3], in test [4] and in test [5] was inactive.

Take `CCOC(=O)[C@H](CCc1ccccc1)N[C@@H](C)C(=O)N1Cc2ccccc2C[C@H]1C(=O)O`: the Potency entry in test [1], in [2], in test [6], in test [7], in [8] and in [9] was “inactive” each time. Moreover, the Potency result in [11], in test [12], in test [13], in test [14] and in test [15] was “inactive” throughout. The compound was classed as inactive in test [3], in [4] and in test [5]. Also, the Potency entry in test [10] was “inactive and 26.8 µM (active)”.

As to `NS(=O)(=O)c1cc2c(cc1Cl)NC=NS2(=O)=O`, the Potency result in [1], in test [2], in test [6], in [7], in test [8] and in test [9] was “inactive” in each case. Further, the Potency entry in test [10], in test [11], in test [12], in test [13], in [14] and in test [15] was “inactive” each time. The compound was called inactive in test [3], in test [4], in test [5], in test [16] and in test [17].

Turning to `CC1Cc2ccccc2N1NC(=O)c1ccc(Cl)c(S(N)(=O)=O)c1` (stereo not drawn), the Potency entry in test [1], in test [6], in [7], in [8], in test [9] and in [10] was “inactive” in each case. The Potency result in [11], in test [12], in test [13], in [14] and in [15] was “inactive” throughout. Further, the call in test [3], in [4] and in test [5] was inactive.

Turning to `CCOC(=O)/C=C\C(=O)OCC`, the Potency entry in test [1], in [6], in test [7], in test [8], in test [9] and in test [10] was “inactive” each time. Also, the Potency result in test [11], in test [12], in test [13], in [14] and in test [15] was “inactive” throughout. In addition, the outcome in [3], in [4] and in test [5] was inactive.
